Screens from PubChem BioAssay.
This is a sample that favours compounds with a hit; in the whole collection about 0.95% have one here.
Fluorescein autfl = compound autofluorescence in fluorescein spectral region; max fluorescein-equivalent concentration, M; Compound autofluorescence, 480/540 nm, fluorescein-equivalent; stronger effect = higher value; 0.91% of 59,000 active; in the data active = max fluorescein-equivalent concentration above about 10 nM; inconclusive = between about 1.1 nM and that limit
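Compounds were pin-transferred into 100 mM Tris buffer, pH 8.0, and incubated 15 min at room temperature. Fluorescence was read at 480 nm excitation/540 nm emission. Signals were normalized to an on-plate six-point fluorescein standard curve as dye-equivalent concentration.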
Resorufin autofl = compound fluoresces in the resorufin spectral region; Compound fluorescence, resorufin region 547/598 nm, buffer; stronger effect = higher value; max dye-equivalent concentration, M; 0.04% of 59,000 active; AID 588
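Intrinsic fluorescence profiled in the resorufin window (ex 547 nm, em 598 nm) after 15 min at room temperature in pH 8.0 Tris buffer (100 mM); responses normalized against a six-point resorufin standard series as dye-equivalent concentration.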
Rhodamine fluor = compound autofluorescence in rhodamine spectral region | Rhodamine-region fluorescence, 547/598 nm, Tris buffer; stronger effect = higher value | 0.05% of 59,000 active | max dye-equivalent concentration, M | AID 594; in the data active = max dye-equivalent concentration above about 11 nM; inconclusive = between about 1.1 nM and that limit
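Compounds in 100 mM Tris buffer, pH 8.0, were incubated 15 min at room temperature, then read at 547 nm excitation and 598 nm emission. Fluorescence was normalized against a per-plate six-point rhodamine standard curve as dye-equivalent concentration.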
A488 fluor = A488 region autofluorescence; 0.1% of 59,000 active; compound autofluorescence, A488 spectral region, dye equivalency; Compound Type: qHTS ECL - MLSMR; max dye equivalency, M
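Spectroscopic profiling in the A488 region: compounds in pH 8.0 Tris (100 mM), 15 min RT, CCD imaging with 480 nm excitation and 540 nm emission; responses normalized against A488 dye standards.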
Texas Red fluor = compound fluoresces in the Texas Red spectral region; Compound fluorescence, Texas Red channel, 547/618 nm; stronger effect = higher value; max dye-equivalent concentration, M; 0.06% of 59,000 active; AID 587; in the data active = max dye-equivalent concentration above about 10 nM; inconclusive = between about 1.1 nM and that limit
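Compound titrations in 100 mM Tris pH 8.0 were incubated 15 min at room temperature and read at 547 nm excitation / 618 nm emission. Texas Red six-point standard curve on each plate converted fluorescence to dye-equivalent concentration.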
A647 autofl = compound fluoresces in the A647 spectral region. Compound fluorescence, A647 channel (570/671 nm), Tris buffer. max dye-equivalent concentration, M. 59,000 tested, under 10 active;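 also: values scaled relative to a standard on each plate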
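Tris 100 mM pH 8.0; cpd + A647 stds pin-transferred; 15 min RT; CCD imager, ex 570/em 671. Output = A647-equivalent conc. per cpd conc.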
* hit, by the source's call; i = inactive; ? = inconclusive; ! = repeats disagree. Unless noted, no rule for the calls is given here.

SMILES	Fluorescein autfl	Resorufin autofl	Rhodamine fluor	A488 fluor	Texas Red fluor	A647 autofl
O=C(NC12CC3CC(CC(C3)C1)C2)c1cnccn1	1.1e-08M*	i	i	i	?	1.8e-09
Cc1ccc(C2C3CN(C(C)C)CC=C3C(C#N)=C(N)C2(C#N)C#N)cc1 (stereo unspecified)	1e-07M*	i	i	?	i	6.2e-08
O=C(c1cnn2c(C(F)(F)F)cc(-c3ccc4c(c3)OCO4)nc12)N1CCCCC1	i	i	i	i	i	3.3e-08
N=c1c(S(=O)(=O)c2ccccc2)cc2c(=O)n3ccccc3nc2n1Cc1ccco1	?	i	i	i	i	3.5e-09
CCOC(=O)C1CCCN(c2nc3ccccc3nc2C(C#N)C(=O)OC(C)C)C1 (stereo unspecified)	2.3e-07M*	i	i	1.4e-08M*	i	2.5e-08
COc1ccc(C2C3=C(CC(C)(C)CC3=O)Nc3c2c(=O)[nH]c(=O)n3Cc2ccccc2)cc1OC (stereo unspecified)	1.1e-08M*	i	i	i	i	5.3e-08
CCN[C@@H]1C[C@H](N)[C@H](O[C@H]2OC(CN)=CC[C@H]2N)[C@@H](O)[C@H]1O[C@H]1OC[C@@](C)(O)[C@@H](NC)[C@@H]1O	2.4e-08M*	i	i	i	i	1e-09
CCCCC/C=C\C[C@H](O)/C=C\c1cccc(C[C@H](O)CCCCO)n1	?	i	i	i	i	5.8e-09
CN1C=CC2=C(C#N)C(N)C(C#N)(C#N)C(c3ccccc3)C2C1 (stereo unspecified)	3.3e-08M*	i	i	?	i	5.7e-08
C=C1CC[C@@H](O)C/C1=C/C=C1\CCC[C@]2(C)[C@@H]1CC[C@H]2[C@@H](C)CCCC(C)C	i	i	i	i	i	1e-09
NC(=O)c1cc2ccc(O)cc2oc1=NCc1ccccc1	2.7e-07M*	i	i	1.5e-08M*	i	1.3e-09
NC(=O)c1ncn([C@@H]2O[C@@H](CO)[C@@H](O)[C@H]2O)c1O	?	i	i	i	?	1.2e-09
COc1cc(OC)c(/C=C2/C(=O)Nc3ccccc32)c(OC)c1	?	i	i	i	i	2.4e-08
Cc1ccc(C2c3sc(=O)[nH]c3SC3C(=O)NC(=O)C32)cc1 (stereo unspecified)	1.2e-08M*	i	i	i	i	1e-09
O=C1C2CC=C(Cl)CC2C(=O)N1CCc1ccccc1 (stereo unspecified)	2e-08M*	i	i	i	i	1e-09
COc1ccc(C2C(C(C)=O)=C(C)N=c3s/c(=C/c4ccc5c(c4)OCO5)c(=O)n32)cc1 (stereo unspecified)	1.2e-08M*	i	i	i	i	1.5e-09
COC(=O)/C=c1/sc2n(c1=O)CCN=2	i	i	i	i	i	1.8e-08
Oc1ccc2cccnc2c1	1.6e-08M*	i	i	i	i	4.2e-08
c1ccc(Nc2nc(-c3cccnc3)nc3ccccc23)cc1	?	i	i	i	i	1.1e-08
C/C(=C\CNc1ncnc2c1ncn2[C@@H]1O[C@@H](CO)[C@@H](O)[C@H]1O)CO	i	i	i	i	i	1e-09
COc1ccc(N=c2oc3cc(O)ccc3cc2C(=O)NCC2CCCO2)c(OC)c1 (stereo unspecified)	1.4e-08M*	i	i	i	i	2.6e-08
CC(=O)C1=C(C)N=c2s/c(=C/c3ccc4c(c3)OCO4)c(=O)n2C1c1ccc(N(C)C)cc1 (stereo unspecified)	i	i	i	i	i	2.5e-09
CCOC(=O)N1CC=C2C(C#N)=C(N)C(C#N)(C#N)[C@H](c3ccsc3)[C@H]2C1	?	i	i	i	?	8e-09
C/C(=N\NC(=O)c1ccncc1)c1ccc2ccccc2c1O	3.5e-08M*	i	i	?	i	1.1e-08
Cc1cc(N=Cc2c(O)n(-c3ccc4c(c3)OCO4)c(=O)c3ccccc23)ccn1	?	i	i	i	?	2.3e-09
SMILES	Fluorescein autfl	Resorufin autofl	Rhodamine fluor	A488 fluor	Texas Red fluor	A647 autofl
N=c1oc2c3c4c(cc2cc1C(=O)Nc1ccccc1)CCCN4CCC3	4.7e-07M*	i	?	2.5e-08M*	?	4.8e-08
CN(CCO)C(=O)c1cccc2c1-c1ccccc1C2=O	i	i	i	i	i	1.2e-08
Cc1ccc(/C=c2\sc3nc(-c4cccs4)nn3c2=O)o1	1.3e-08M*	i	i	i	?	1e-09
N#Cc1c(N)sc2c1CCCCCC2	i	i	i	i	i	1e-09
CCOc1ccccc1-n1c(SCC(N)=O)nnc1-c1cccnc1	i	i	i	i	i	5e-09
COc1cccc(C2C=C(c3ccc(Br)s3)Nc3ncnn32)c1OC (stereo unspecified)	1.5e-08M*	i	i	i	i	1e-09
CCOC(=O)N1CC=C2C(C#N)=C(N)C(C#N)(C#N)[C@H](c3ccc(OC(C)C)c(OCC)c3)[C@H]2C1	i	i	i	i	i	1e-09
COc1cccc(C2C3CN(C)CC=C3C(C#N)=C(N)C2(C#N)C#N)c1OC (stereo unspecified)	5.2e-08M*	i	i	?	i	2.6e-08
CNc1ncnc2c1ncn2[C@H]1C[C@@H](OP(=O)(O)O)[C@H](COP(=O)(O)O)O1	?	i	i	i	i	1.3e-09
CCOC(=O)c1c(C)oc2ccc(O)c(CN(C)C)c12	?	i	i	i	i	1.7e-08
O=C(c1cc(C(F)(F)F)cc(C(F)(F)F)c1)N1CCC2(CC1)CN(c1ccccn1)C2	i	i	i	i	i	4.2e-09
OC[C@@H]1O[C@@H](n2cnc3c(NCCc4ccccc4)ncnc32)[C@@H](O)[C@H]1O	i	i	i	i	i	1.4e-08
O=C1C=CC2=C3c4cc(O)c(O)cc4C[C@@]3(O)COC2=C1O	?	i	i	i	?	3.9e-09
COc1ccc2nc(N3CCCC3)c(C#N)cc2c1	7.2e-08M*	i	i	?	i	1e-09
CCn1c(CSc2nnc3ccccn23)nc2cc(C(=O)O)ccc21	1.4e-08M*	4.7e-08M*	7.1e-08M*	i	1.1e-07M*	6.6e-08
COc1cccc(Nc2ncc3nc(-c4cccs4)c(=O)n(C[C@H]4CCCO4)c3n2)c1	4.2e-08M*	i	i	?	i	1e-09
Cn1c(=O)c(CCc2ccccc2)nc2cnc(N3CCNCC3)nc21	?	i	i	i	i	3.8e-08
CCN(CC)c1nc2ccccc2nc1C(C#N)C(=O)NCCc1ccccc1 (stereo unspecified)	1.1e-07M*	i	i	?	?	1.5e-08
CCOC(=O)N1CCC(Nc2nc3ccccc3n3nnnc23)CC1	1.1e-08M*	i	i	i	i	4e-08
